Source: PubChem (several laboratories)
Most compounds without a hit are left out; they make up all but 4.5% or so of the library.
tim23-1 inh: growth inhibitors of tim23-1 mutant yeast, primary screen, luminescence, uHTS; S. cerevisiae tim23-1 growth, BacTiter-Glo luminescence, 24 h; inhibition, % at 20 µM; 330,000 compounds, 1.3% hits; AID 463212, 2010;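 active = growth inhibition of the mutant yeast at or above 50%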;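 also: temperature-sensitive mutant grown at 25 °C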
NALP3 yeast inh: NALP3 inflammasome inhibitors in reconstituted yeast, primary screen, luminescence, uHTS | Yeast reconstituted NLRP3/ASC/caspase-1, beta-gal luminescence, 24 h | inhibition, % at 10 µM | 330,000 compounds, 0.39% hits | AID 2825, 2010;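 active = inhibition of 50% or more; inactive = inhibition below 50%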
tim10-1 inh: growth inhibitors of tim10-1 mutant yeast, primary screen, luminescence, uHTS; inhibition, % at 20 µM; 330,000 compounds, 2.2% hits; S. cerevisiae tim10-1 ts strain growth, BacTiter-Glo, 24 h;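 active = inhibition of at least 40%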;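 also: mutant grown at 25 °C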
TIM10 inh: growth inhibitors of isogenic TIM10 control yeast, primary screen, counter-screen for tim10-1 yeast inhibitor project, luminescence, uHTS. 330,000 compounds, 1.4% hits. inhibition, % at 10 µM. S. cerevisiae TIM10 strain growth, BacTiter-Glo luminescence, 24 h;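 active = inhibition of 40% or more at the single tested concentration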;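 also: wild-type TIM10 isogenic control strain grown at permissive 25 °C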
PfHsp90 yeast 2: growth inhibition of PfHsp90-expressing yeast, primary screen, antimalarial PfHsp90 inhibitor project, S. cerevisiae, BacTiter-Glo luminescence, single point, set 2; 310,000 compounds, 0.32% hits; inhibition, % at 9.4 µM; BacTiter-Glo ATP, 48 h; yeast lacking PDR1 and PDR3 efflux regulators;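 active = every replicate shows inhibition above about 80%, whatever the replicate mean, limit read from the data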
SKKanGAS inh: S. pyogenes SKKanGAS growth inhibitors in kanamycin, primary screen, streptokinase expression inhibitor project, SKKanGAS strain, BacTiter-Glo luminescence; 6 h; inhibition, % at 7.5 µM; 300,000 compounds, 1.3% hits; AID 1662, 2009;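 active = mean replicate score, as percent of positive control median, at least 50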;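 also: strain carries kanamycin resistance gene driven by streptokinase promoter and grows in 40 µg/ml kanamycin; loss of luminescence reflects streptokinase promoter inhibition or plain growth inhibition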
tim23-1 confirm: tim23-1 mutant yeast growth inhibitors, confirmation, luminescence, single concentration; shares compounds with tim23-1 inh; S. cerevisiae tim23-1 growth, BacTiter-Glo luminescence, 24 h; inhibition, % at 20 µM; 4,400 compounds, 83% hits;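 active = inhibition above about 39% in either of two replicate wells at 20 µM, limit read from the data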;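 also: temperature-sensitive tim23-1 mutant grown at 25 °C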
Large screens that a line does not name were inactive (follow-up assays come after a bar, where shown).

COCCN(CC(=O)Nc1cccc(C)c1C)C(=O)Cn1cnc2ccccc2c1=O	none (no result: SKKanGAS inh)
CCn1c(COc2ccc3ccccc3c2C)nnc1SCC(=O)Nc1cccc(C(=O)O)c1	none
CC(=O)Nc1ncnc2c1c(-c1ccc(Cl)cc1)nn2C(C)(C)C	tim23-1 inh 52 | tim23-1 confirm 48
Oc1c(Cl)cc(Cl)cc1C=Nc1ccccc1N1CCCC1	tim23-1 inh 57 (no result: PfHsp90 yeast 2) | tim23-1 confirm 54
CNC[C@@H]1Oc2ccc(NC(=O)Nc3c(C)noc3C)cc2CC(=O)N([C@H](C)CO)C[C@H]1C	none (no result: SKKanGAS inh)
Cc1cc(C)c(CN2CCN(C(=O)Cn3cnc4c(NCc5ccccc5)ncnc43)CC2)c(C)c1	tim23-1 inh 92 (no result: NALP3 yeast inh, SKKanGAS inh) | tim23-1 confirm inactive
CCCc1[nH][nH]c(=O)c1C(c1ccc(Br)cc1)C(C#N)C#N (configuration not stated)	tim23-1 inh 59 | tim23-1 confirm inactive
CC1(c2ccc(OC(F)F)cc2)NC(=O)N(CC(=O)Nc2ccc(Cl)cc2F)C1=O (configuration not stated)	none
CSc1ccccc1OCc1cc(C(=O)NCCCn2nc(C)cc2C)no1	none
COc1ccc(O)c(C(=O)c2cnn(C(=O)c3cc(C)oc3C)c2)c1	tim23-1 inh 58 | tim23-1 confirm 55
CCOc1ccc2c3c(c(=O)oc2c1OCC)CCCC3	tim23-1 inh 52.4 (no result: PfHsp90 yeast 2) | tim23-1 confirm 38.5
CCOC(=O)Cc1csc(NC(=O)c2cccs2)n1	none (no result: PfHsp90 yeast 2)
Cc1n[nH]c(C)c1S(=O)(=O)N1CCN(S(=O)(=O)c2cccc(F)c2)CC1	none (no result: PfHsp90 yeast 2, SKKanGAS inh)
N#Cc1c(-c2ccccc2)cc(-c2ccc(O)cc2)nc1N	tim23-1 inh 54.2 | tim23-1 confirm 56.8
O=C(Nc1ncc(Cc2cccc([N+](=O)[O-])c2)s1)c1ccco1	none
COc1ccc(CCn2c(C(C)C)nc3oc4ccccc4c(=O)c3c2=O)cc1	tim23-1 inh 51 | tim23-1 confirm 41
O=C(NCc1ccco1)C1CCN(S(=O)(=O)c2cccc([N+](=O)[O-])c2)CC1	none
CCN1C(=O)/C(=C/c2nc3ccccc3c(=O)n2-c2ccc(C)cc2)c2ccccc21	tim23-1 inh 52 | tim23-1 confirm 41
COc1ccc(N2CCOCC2)c(NC(=O)c2ccc(Br)o2)c1	tim23-1 inh 52.1 | tim23-1 confirm 38.6
NS(=O)(=O)c1ccc(CNC(=O)c2cc(=O)[nH]c3ccccc23)cc1	none
Cn1c(=O)c2c(O)c(C=NCc3ccccc3)c(=O)n(C)c2n(C)c1=O	none (no result: PfHsp90 yeast 2)
Cc1ccc(NC(=O)CSCC(=O)Nc2nnc(C3CC3)s2)cc1	none (no result: PfHsp90 yeast 2)
Oc1ccc(-c2nccc(-c3cccs3)n2)cc1	tim23-1 inh 56.7 (no result: PfHsp90 yeast 2) | tim23-1 confirm 57.5
CN(Cc1cnn(C)c1)C(=O)C1CCC(=O)N(Cc2ccc(Cl)cc2)C1 (configuration not stated)	none
CCN(CCCNC(=O)CCc1nc(-c2ccc(C)cc2)no1)c1cccc(C)c1	tim23-1 inh 52 | tim23-1 confirm 43
N#CCSc1ccccc1NC(=O)COC(=O)CCN1C(=O)C2CC=CCC2C1=O (configuration not stated)	none (no result: SKKanGAS inh)
CC(C)c1nc(SCc2ccccn2)c2c(=O)n(C)c(=O)n(C)c2n1	tim23-1 inh 50 | tim23-1 confirm 48
CC(=O)c1ccc(-c2ccc(C(=O)Nc3nc(-c4ccccn4)cs3)o2)cc1	none (no result: SKKanGAS inh)
COc1ccc(OC)c(N=C2C(=O)Nc3ccccc32)c1	none (no result: PfHsp90 yeast 2, SKKanGAS inh)
Cc1[nH][nH]c(=O)c1C(c1ccc(-c2cccc(Cl)c2)o1)c1c(C)[nH][nH]c1=O	tim23-1 inh 78 | tim23-1 confirm 62
CC(C)(O)C#Cc1ccc(C(=O)N2CCN(c3ccccc3)CC2)cc1	none
COC(=O)c1ccccc1N(C)S(=O)(=O)c1cc2c3c(c1)CCC(=O)N3CCC2	none
CC(C)CN(C(=O)CCC(=O)OCC(=O)N(C)c1ccccc1)c1c(N)n(CC(C)C)c(=O)[nH]c1=O	none
Cc1ccc(N2C(=O)c3cccc4c([N+](=O)[O-])ccc(c34)C2=O)c2cccnc12	none
Cn1c(C=O)c(-c2ccc3c(c2)OCCO3)c2ccccc21	tim23-1 inh 53.4 (no result: SKKanGAS inh) | tim23-1 confirm 52.8
COc1ccc(/C=C(\C#N)C(=O)NC(C)c2ccccc2)cc1O (configuration not stated)	tim23-1 inh 56 | tim23-1 confirm 44
O=C(N/N=C/CCc1ccccc1)c1ccccc1	tim23-1 inh 54.6 | tim23-1 confirm inactive
O=C(O)CN1C(=O)/C(=C/c2ccc(N3CCCCC3)o2)SC1=S	none
Cc1csc2nc(O)c(C(=O)NCc3ccc4c(c3)OCO4)c(=O)n12	tim23-1 inh 75.0 | tim23-1 confirm 72.8
COc1ccccc1/C=C1\C(=O)Nc2ccccc21	tim23-1 inh 61.7 | tim23-1 confirm 46.0
Cc1ccc(-c2nc3n(n2)Cc2ccccc2-3)cc1	tim23-1 inh 54.5 | tim23-1 confirm 49.7
N#CCCCC1(CCCC#N)OCCO1	none (no result: tim23-1 inh, NALP3 yeast inh, tim10-1 inh, TIM10 inh, SKKanGAS inh)
COc1ccccc1C(=O)COC(=O)Cc1ccccc1F	tim23-1 inh 52 (no result: SKKanGAS inh) | tim23-1 confirm 54
Oc1ccc(/C=N/N(c2ccccc2)c2ccccc2)cc1O	tim23-1 inh 68.4 | tim23-1 confirm 44.6
CN(C)S(=O)(=O)c1cccc(C(=O)Nc2ccccc2)c1	none
O=C(Nc1ccccc1N1CCN(C(=O)c2ccc(Cl)cc2)CC1)c1cc2ccccc2o1	none
O=C(N/N=C/c1ccc2cccnc2c1)c1ccco1	tim23-1 inh 59 | tim23-1 confirm 64
COc1ccc(-c2c(NC(=O)CC(C)C)n(C)c3ccccc3c2=O)cc1OC	none
CC12CCC(c3c(C(=O)Nc4nccs4)nn(-c4ccccc4)c31)C2(C)C (configuration not stated)	tim23-1 inh 59, SKKanGAS inh inconclusive | tim23-1 confirm 57
O=C(Nc1nnc(C2CC2)o1)c1ccc(S(=O)(=O)N2CCc3ccccc3C2)cc1	none
O=C(NCCOc1ccccc1F)C1CCC(=O)N(CCc2cccc(F)c2)C1 (configuration not stated)	none
CC/C(=N\NC(=O)c1nnn(-c2nonc2N)c1-c1cccs1)c1ccccc1	none
COc1ccc(CCNc2oc(-c3ccccc3OC)nc2C#N)cc1	tim23-1 inh 58.0 | tim23-1 confirm 62.5
Cc1occc1-c1nnc(SCC(=O)Nc2ccccc2)n1C	none
CC(Oc1ccc(Cl)cc1Cl)C(=O)N(C)c1ccccc1 (configuration not stated)	none
Cc1cc(C(F)(F)F)n2nc(C)c(-c3ccc(Cl)cc3)c2n1	none
